A short description of assay [1]: resazurin metabolic signal in HepG2 cells – cell-based, resazurin fluorescence, 24 h, PK04 Diversity Set, profiling panel (AID 1172). Also: test concentration not given here. As to conditions: HepG2 viability, higher = more signal.
A short description of assay [2]: budding yeast growth changes without added modifier – OD600, strain BY4716, 24 h, basal condition, primary screen (AID 1173). As to conditions: S. cerevisiae BY4716 growth, OD600, 24 h; higher = more signal, called active from +8 up or from −8 down.
Assay [3] in a line: viability profiling in MM1S myeloma cells – cell-based, resazurin fluorescence, basal, 24 h, PK04 Diversity Set, profiling panel (AID 1174). Also: test concentration not given here. As to conditions: higher = more signal, called active from +8 up or from −8 down.
For assay [4], the target named is Dihydroorotate dehydrogenase (quinone), mitochondrial (Plasmodium falciparum (isolate 3D7)) (UniProt Q08210). In words: inhibition of P. falciparum DHODH – biochemical, C-terminal His tag, absorbance 600 nm, primary screen (AID 1175).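 Also: recombinant parasite enzyme with a five histidine tag at its C terminus; test concentration not given here.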 As to conditions: PfDHODH enzyme, DCIP absorbance 600 nm; higher = more signal, called active from +8 up or from −8 down.
Chain of Dihydroorotate dehydrogenase (quinone), mitochondrial (Plasmodium falciparum (isolate 3D7)) (Q08210 whole entry, looked up): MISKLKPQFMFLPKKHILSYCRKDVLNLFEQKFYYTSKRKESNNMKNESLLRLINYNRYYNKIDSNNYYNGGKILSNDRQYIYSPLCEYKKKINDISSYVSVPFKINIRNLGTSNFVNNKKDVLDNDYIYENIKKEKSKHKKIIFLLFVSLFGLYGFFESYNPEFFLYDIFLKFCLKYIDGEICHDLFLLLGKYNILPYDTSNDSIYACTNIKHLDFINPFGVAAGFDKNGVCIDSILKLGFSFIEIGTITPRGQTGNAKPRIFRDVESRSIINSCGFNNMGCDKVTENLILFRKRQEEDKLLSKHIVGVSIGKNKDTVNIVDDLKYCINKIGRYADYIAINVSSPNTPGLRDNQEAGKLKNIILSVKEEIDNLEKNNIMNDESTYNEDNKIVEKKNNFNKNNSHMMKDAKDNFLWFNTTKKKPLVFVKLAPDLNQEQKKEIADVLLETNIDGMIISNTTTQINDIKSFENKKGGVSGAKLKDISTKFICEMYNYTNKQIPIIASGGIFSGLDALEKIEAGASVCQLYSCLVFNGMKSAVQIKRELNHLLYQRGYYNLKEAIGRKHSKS
The nature of assay [5]: growth modulation of vineyard yeast isolate – strain RM11-1a, OD600, basal, 24 h, primary screen (AID 1177).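 Also: cultures grown under basal conditions with no added stressor; test concentration not given here.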 As to conditions: S. cerevisiae RM11-1a growth, OD600, 24 h; higher = more signal, called active from +8 up or from −8 down.
Assay [6] is described as follows: growth of efflux-deficient E. coli DRC39 – strain DRC39, OD650, 24 h, E. coli filamentation inducers, primary screen (AID 1178).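 Also: growth measured as culture turbidity by optical density at 650 nm; test concentration not given here.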 As to conditions: E. coli DRC39 acrAB, higher = more signal, called active from +8 up or from −8 down.
Assay [7] in a line: growth of efflux-deficient E. coli DRC39 – strain DRC39, OD650, 48 h, E. coli filamentation inducers, primary screen (AID 1179).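 Also: screen aims at cell division blockers that make cells filament.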 As to conditions: E. coli DRC39 delta-acrAB growth, higher = more signal, called active from +8 up or from −8 down.
Assay [8] in a line: viability profiling in RPMI8226 myeloma cells – cell-based, resazurin fluorescence, basal, 24 h, PK04 Diversity Set, profiling panel (AID 1180).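 Also: RPMI8826 multiple myeloma cell line at 5000 cells per well; test concentration not given here.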 As to conditions: higher = more signal.
For assay [9], the target named is E3 ubiquitin-protein ligase XIAP (Homo sapiens) (UniProt P98170). Description: small molecules binding XIAP protein – biophysical, small-molecule microarray, fluorescence 635 nm, primary screen (AID 1181).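 Also: score merges 667 nm emission and signal to noise over triplicate slides.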 As to conditions: higher = more signal.
Chain of E3 ubiquitin-protein ligase XIAP (Homo sapiens) (P98170 whole entry, looked up): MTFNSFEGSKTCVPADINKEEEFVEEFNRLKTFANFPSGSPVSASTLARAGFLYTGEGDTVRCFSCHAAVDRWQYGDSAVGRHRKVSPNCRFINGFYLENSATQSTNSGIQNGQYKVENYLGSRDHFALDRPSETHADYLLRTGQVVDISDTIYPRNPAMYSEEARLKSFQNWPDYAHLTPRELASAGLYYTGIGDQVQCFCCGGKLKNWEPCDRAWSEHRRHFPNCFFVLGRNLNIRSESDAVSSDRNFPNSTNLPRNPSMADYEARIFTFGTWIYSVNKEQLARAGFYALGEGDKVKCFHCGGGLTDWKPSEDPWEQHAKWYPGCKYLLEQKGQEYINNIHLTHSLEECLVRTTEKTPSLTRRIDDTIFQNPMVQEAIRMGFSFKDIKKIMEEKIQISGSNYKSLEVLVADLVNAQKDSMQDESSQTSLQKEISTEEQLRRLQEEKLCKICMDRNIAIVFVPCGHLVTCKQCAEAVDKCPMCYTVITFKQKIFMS

Calls of active or inactive are those of the source.

In the case of `CO[C@H]1COC(=O)[C@H](C)COC(=O)[C@H](Cc2ccccc2)NC(=O)CC=C[C@H]1C`, the z-score in [1] was 0.492; in assay [2] it was -1.3 (inactive); in [3] it was 0.62 (inactive); in assay [5] it was -0.954 (inactive); in assay [6] it was 0.192 (inactive); in assay [7] it was 0.144 (inactive). Also, the z-score in assay [8] is 0.254. Also, the composite z-score was -0.393 (inactive) in assay [4] and -0.267 in assay [9].
`COCCOC(=O)N1C(=O)[C@@]2(c3cc(C#CCNC(N)=O)ccc31)[C@H](c1ccc(OCCO)cc1)N1[C@H](c3ccccc3)[C@H](c3ccccc3)OC(=O)[C@H]1[C@@H]2C(=O)N1CCCCCCC1`: the z-score in assay [1] was 0.377; in assay [2], 1.52 (inactive); in assay [3], 1.2 (inactive); in assay [5], 2 (inactive); in assay [6] it was -0.132 (inactive); in [7] it was 0.538 (inactive). In assay [8], this molecule displayed a z-score of 1.41. Besides, the composite z-score is 0.0238 (inactive) in assay [4] and -0.0559 in assay [9].
Consider `CN1C2C=C(c3ccc(CO)cc3)C(C3C(=O)N(C(N)=O)C(=O)C32)C1c1cccs1` (stereo not drawn), for which the z-score in assay [1] was 0.935; in assay [2], -1.28 (inactive); in [3] it was 1.05 (inactive); in assay [5], 1.19 (inactive); in assay [6], 1.09 (inactive); in assay [7] it was 0.798 (inactive). The molecule also registered a z-score in [8] of 0.898. Besides, the composite z-score is 0.683 (inactive) in assay [4] and -0.337 in assay [9].
On to `C=CCC(OC(C)=O)[C@@H]1[C@@H](N(Cc2cc3ccccc3o2)C(=O)c2ccc(C)cc2)c2cc(OCCCO)ccc2N1C(=O)c1ccc2ccccc2n1` (stereo partly drawn), for which the z-score is 1.8 in assay [1]; -0.934 (inactive) in assay [2]; 1.37 (inactive) in assay [3]; -0.0157 (inactive) in assay [5]; 1.74 (inactive) in assay [6]; 1.42 (inactive) in [7]. In assay [8], this molecule came in with a z-score of 0.585. The composite z-score in assay [4] is 0.309 (inactive); in assay [9], 0.437.
Regarding `C=CCN1C(=O)[C@@]2(O[C@@H](CCn3cc([C@H](O)c4ccccc4)nn3)[C@H]([Si](C)(C)c3ccc(OC)cc3)[C@H]2C)c2cc(N3CCOC3=O)ccc21`, the z-score is -0.555 in assay [1]; -1.5 (inactive) in assay [2]; -0.365 (inactive) in [3]; -1.57 (inactive) in assay [5]; 1.41 (inactive) in assay [6]; 0.391 (inactive) in assay [7]. The z-score in [8] is -1.24. In addition, the composite z-score in [4] is -1.47 (inactive); in assay [9] it was 0.076.
As for `CO[C@H]1COC(=O)[C@H](CCSC)NC(=O)CC=C[C@@H](C)COC(=O)[C@@H](OCc2ccccc2)C=C[C@@H]1C`, the z-score was 0.732 in assay [1]; 0.0539 (inactive) in assay [2]; 1.06 (inactive) in assay [3]; 0.449 (inactive) in [5]; 0.607 (inactive) in assay [6]; 0.26 (inactive) in assay [7]. Also, the z-score in assay [8] was 0.658. Also, the results for the composite z-score in assay [4] and in [9] were 0.292 (inactive) and -0.12, respectively.
In the case of `C=CC[C@]1(C(=O)O)N=C(c2ccc(OCCCO)cc2)O[C@H]1c1ccccc1`, the z-score was 0.734 in [1]; -2.31 (inactive) in [2]; 1.63 (inactive) in assay [3]; 0.344 (inactive) in assay [5]; 2.94 (inactive) in assay [6]; 1.25 (inactive) in assay [7]. Moreover, the z-score in [8] was 1.77. Further, the composite z-score in assay [4] is 1.51 (inactive); in assay [9], 0.109.
With `CO[C@H]1COC(=O)CC=C[C@@H](C)COC(=O)[C@@H](C)NC(=O)CC=C[C@@H]1C`, the z-score in assay [1] is 0.931; in assay [2], -2.02 (inactive); in assay [3], 1.13 (inactive); in assay [5], -4.97 (inactive); in assay [6], 0.236 (inactive); in assay [7], -1.28 (inactive). For the same molecule, the z-score in assay [8] came to 0.181. Besides, the composite z-score in [4] is -0.0214 (inactive); in assay [9], -0.216.
As to `CC(C)N1CC=CC23O[C@@H]4/C=C\CCCOC(=O)C4[C@H]2C(=O)N(CCO)[C@@H]3C1=O` (stereo partly drawn), the z-score in assay [1] was 1.09; in [2] it was -1.71 (inactive); in assay [3] it was 0.998 (inactive); in [5] it was -2.54 (inactive); in assay [6], 2.2 (inactive); in [7], 2.25 (inactive). The z-score in assay [8] amounted to 0.855. The composite z-score in assay [4] was -1.71 (inactive); in assay [9], -0.16.
For `O=C(O)[C@@H]1Cc2c([nH]c3ccccc23)[C@@H](c2ccccc2)N1`, the z-score in assay [1] is 0.326; in assay [2] it was -0.949 (inactive); in [3] it was 1.14 (inactive); in assay [5] it was -0.19 (inactive); in [6], -0.266 (inactive); in assay [7] it was 0.0747 (inactive). The z-score in assay [8] was determined as 0.724. The composite z-score in assay [4] was -0.36 (inactive); in assay [9] it was -0.127.
Turning to `C[C@]1(C(=O)NCc2ccccc2)c2ccccc2C(=O)N(Cc2cc(C(F)(F)F)cc(C(F)(F)F)c2)[C@H]1c1ccc(CO)cc1`, the z-score is -0.331 in [1]; -1.35 (inactive) in assay [2]; 0.865 (inactive) in assay [3]; -2.4 (inactive) in assay [5]; 1.04 (inactive) in assay [6]; 0.528 (inactive) in [7]. In [8], this molecule showed a z-score of 1.12. Moreover, the results for the composite z-score in assay [4] and in [9] were -1.4 (inactive) and -0.177, respectively.
With `COC(=O)C1=CC(c2ccc(CO)cc2)=CC(C2CC2)N(Cc2sc3ccccc3c2Cl)C=C1C(=O)OC` (stereo not drawn), the z-score in [1] was 0.0452; in [2], -4.51 (inactive); in [3] it was -2.01 (inactive); in [5], -0.844 (inactive); in assay [6], -2.1 (inactive); in assay [7], -1.67 (inactive). The molecule further registered a z-score in [8] of -1.75. Moreover, the composite z-score in assay [4] was -0.245 (inactive); in assay [9], 0.0909.

Values taken from PubChem BioAssay.
